# Target: PEG-3 (UniProt Q6IN02)
# Assay: GAPDH versus PEG-3 reporter suppression – cell-based, luminescence, counter-screen for PEG-3 promoter inhibitor project, SAR follow-up (AID 651551)
# Details: HeLa PEG-Prom / GAPDH luciferase reporter, 6 or 24 h, run 1, 6 h; at 99 µM (top of the series)
row,SMILES,inhibition % (higher = more inhibition) [%]
1,COc1ccc(Cl)cc1Nc1nc(-c2sc(NC(=O)c3ccccc3)nc2C)cs1,49.3
2,COc1ccc(-n2nc(C(=O)NCC(=O)Nc3cc(OC)c(OC)c(OC)c3)c3ccccc3c2=O)cc1OC,6.02
3,Cc1ccc(Cl)cc1Nc1nc(-c2sc(NC(=O)c3ccco3)nc2C)cs1,57.5
4,Cc1nc(NC(=O)c2ccccc2)sc1-c1csc(Nc2ccccc2)n1,23.9
5,Cc1cc(NC(=O)c2ccccc2)n(-c2nc3ccccc3n2C)n1,48.1
6,CCCn1nc(C(=O)Nc2nc3ccccc3s2)c2ccccc2c1=O,38.9
7,CCn1nc(C(=O)Nc2nc(-c3ccccn3)cs2)c2ccccc2c1=O,26.9
8,O=C(Nc1nc(-c2ccccc2)cs1)c1nn(-c2ccccc2)c(=O)c2ccccc12,-1.45
9,Cc1nc(NC(=O)c2ccccc2)sc1-c1csc(Nc2cccc(Cl)c2C)n1,37.4
10,O=C(Nc1nc2ccccc2s1)c1nn(-c2ccccc2)c(=O)c2ccccc12,-4.43
11,CCn1cc(C(=O)NCc2ccco2)c(=O)c2cc(S(=O)(=O)N3CCCC3)ccc21,19.5
12,O=C(Nc1nccs1)c1nn(-c2ccccc2)c(=O)c2ccccc12,37.4
13,COc1ccc(-n2nc(C(=O)NCC(=O)Nc3ccc(OC)c(OC)c3)c3ccccc3c2=O)cc1,23.9
14,Cc1cc(NC(=O)c2ccccc2C(F)(F)F)n(-c2nc3ccccc3[nH]2)n1,92.7
15,CCCn1nc(C(=O)Nc2nc(-c3ccncc3)cs2)c2ccccc2c1=O,19.5
16,COc1ccc(-n2nc(C(=O)NCC(=O)Nc3cccc(OC)c3)c3ccccc3c2=O)cc1,-7.42
17,CCCn1nc(C(=O)Nc2nc(-c3ccccn3)cs2)c2ccccc2c1=O,25.9
18,Cc1nc(NC(=O)c2ccccc2)sc1-c1csc(Nc2ccccc2Cl)n1,-1.45
19,COc1ccccc1Nc1nc(-c2sc(NC(=O)c3ccco3)nc2C)cs1,12
20,Cc1cc(NC(=O)c2cccc(C)c2C)n(-c2nc3ccccc3[nH]2)n1,20.4
21,Cc1cc(NC(=O)c2ccccc2C)n(-c2nc3ccccc3[nH]2)n1,32.8
22,Cc1cc(NC(=O)c2ccccc2)n(-c2nc3ccccc3[nH]2)n1,14.9
23,COCCCNC(=O)c1ccc(Cn2c(=O)c3ccccc3n(Cc3ccccc3C#N)c2=O)cc1,43.4
